For assay [1], the target named is Paired box protein Pax-6 (Homo sapiens) (UniProt P26367). The experiment in a line: ATG_Pax6_CIS: Attagene CIS-FACTORIAL HepG2 Assay for human Paired Box 6 (PAX6) (AID 2282956). The conditions noted are these: HepG2 CIS-FACTORIAL PAX6 reporter transcription, RNA readout; actives raise or lower the signal. A digest of the protocol:
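HepG2 cells transiently transfected with multiplexed cis-promoter reporter units (endogenous TF activity) were dosed for 24 h. Reporter mRNA was quantified by RT-PCR, 6-FAM labeling, HpaI digestion and capillary electrophoresis; bidirectional fitting versus DMSO baseline.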

Assay [2] is described as follows: ATG_PXRE_CIS: Attagene CIS-FACTORIAL HepG2 Assay for human Pregnane X Receptor Element (PXRE) (AID 2282957). The conditions noted are these: HepG2 Attagene CIS-FACTORIAL PXRE reporter, mRNA; actives raise or lower the signal. In a few lines: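 HepG2 cells transiently transfected with cis-regulated multiple reporter transcription units; endogenous factor activity measured as reporter mRNA 24 h after dosing. RT-PCR, fluorescent primer extension, HpaI digestion, capillary electrophoresis; bidirectional fit versus DMSO baseline.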

Assay [3] in a line: ATG_RORE_CIS: Attagene CIS-FACTORIAL HepG2 Assay for human RAR-related Orphan Receptor Element (RORE) (AID 2282959). Conditions: HepG2 Attagene cis-factorial RORE reporter, mRNA; actives raise or lower the signal. A digest of the protocol: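 HepG2 cells carrying transiently transfected cis-regulated reporter units; RORE-driven reporter mRNA quantified 24 h post-dosing by RT-PCR, 6-FAM primer extension, HpaI digestion and capillary electrophoresis. Bidirectional fit versus DMSO.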

Assay [4] concerns the target Transcription factor Sp1 (Homo sapiens) (UniProt P08047). The assay is described as follows: ATG_Sp1_CIS: Attagene CIS-FACTORIAL HepG2 Assay for human Specificity Protein 1 (Sp1) (AID 2282961). Conditions: HepG2 Sp1 cis-reporter transcription, actives raise or lower the signal. In a few lines: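 HepG2 cells transiently transfected with multiplexed cis-regulated reporter constructs, chemical exposure 24 h. Reporter mRNA quantified by RT-PCR with capillary electrophoresis; bidirectional fit relative to DMSO.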

Assay [5] in a line: ATG_SREBP_CIS: Attagene CIS-FACTORIAL HepG2 Assay for human Sterol Regulatory Element Binding (SREBP) (AID 2282962). Conditions: HepG2 Attagene cis-factorial SREBP reporter, mRNA; actives raise or lower the signal. A digest of the protocol: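 HepG2 cells transiently transfected with multiplexed cis-element reporter units report endogenous transcription factor activity. After 24 h of chemical exposure, reporter mRNA was quantified by RT-PCR, 6-FAM labelling, HpaI digestion and capillary electrophoresis; bidirectional fits used DMSO as baseline.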

Assay [6] has as its target Signal transducer and activator of transcription 3 (Homo sapiens) (UniProt P40763). The experiment in a line: ATG_STAT3_CIS: Attagene CIS-FACTORIAL HepG2 Assay for human Signal Transducer and Activator of Transcription 3 (STAT3) (AID 2282963). The conditions noted are these: HepG2, Attagene cis-factorial STAT3 reporter transcription; actives raise or lower the signal. In a few lines:
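Values derive from bidirectional fits relative to DMSO of reporter mRNA levels, measured by RT-PCR with capillary electrophoresis, in HepG2 cells carrying transiently transfected cis-regulated reporter units and exposed 24 h.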

The nature of assay [7]: ATG_TA_CIS: Attagene CIS-FACTORIAL HepG2 Assay for human TA Basal Promoter (AID 2282964). The conditions noted are these: HepG2 Attagene CIS-factorial TA basal promoter reporter; actives raise or lower the signal. A digest of the protocol: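 Background-control readout: TA basal promoter reporter mRNA, fitted in both directions relative to DMSO. Measured by RT-PCR and capillary electrophoresis 24 hours after treating HepG2 human liver cells transiently carrying multiplexed cis-regulated reporter constructs.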

A short description of assay [8]: ATG_TCF_b_cat_CIS: Attagene CIS-FACTORIAL HepG2 Assay for human T-Cell-Factor with beta-catenin (TCF/b-cat) (AID 2282965). The conditions noted are these: HepG2 TCF/beta-catenin cis-reporter transcription, actives raise or lower the signal. In a few lines:
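HepG2, transient MRTU transfection, cis-element-driven reporters (endogenous TFs). 24 h compound exposure. Readout: reporter mRNA by RT-PCR + 6-FAM primer extension, HpaI digest, capillary electrophoresis. Gain/loss fit vs DMSO baseline.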

Assay [9] is described as follows: ATG_TAL_CIS: Attagene CIS-FACTORIAL HepG2 Assay for human TAL Basal Promoter (AID 2282966).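 Also: background control endpoint measuring basal TAL promoter reporter mRNA not a specific factor.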 Conditions: HepG2 Attagene cis-factorial TAL promoter reporter; actives raise or lower the signal. A digest of the protocol: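 HepG2 cells were transiently transfected with promoter-driven multiplexed reporter units and dosed for 24 h. Reporter mRNA was measured by RT-PCR with capillary electrophoresis fluorescence; bidirectional fits used DMSO as baseline, serving as a background control.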

A short description of assay [10]: ATG_TGFb_CIS: Attagene CIS-FACTORIAL HepG2 Assay for human Transforming Growth Factor (TGF) (AID 2282967). Conditions: HepG2 Attagene CIS TGFb reporter, mRNA transcription; actives raise or lower the signal. A digest of the protocol:
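Endogenous TGFB1-linked transcription factor activity read as reporter mRNA via RT-PCR and capillary electrophoresis, 24 h after dosing transiently transfected HepG2 cells. Gain or loss of signal fitted relative to DMSO.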

Assay [11] can be described thus: ATG_VDRE_CIS: Attagene CIS-FACTORIAL HepG2 Assay for human Vitamin D Receptor Element (VDRE) (AID 2282968). Conditions: HepG2 VDRE cis-reporter transcription, actives raise or lower the signal. A digest of the protocol:
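Cell-based multiplexed reporter format in human liver HepG2 cells, 24 h post-dose. Fluorescence from capillary electrophoresis of reporter cDNA gives the signal, with DMSO as negative control and baseline.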

Assay [12] concerns the target Nuclear receptor subfamily 1 group I member 3 (Homo sapiens) (UniProt Q14994). The assay is described as follows: ATG_CAR_TRANS: Attagene TRANS-FACTORIAL HepG2 Assay for human Constitutive Androstane Receptor (CAR) (AID 2282969; active = hit-call score of the fitted dose curve at least 0.9, where 1 is the maximum;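 also: activators raise reporter mRNA above DMSO so AC50 marks induction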). The conditions noted are these: HepG2 Attagene TRANS-FACTORIAL CAR reporter. In a few lines:
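HepG2 cells transiently transfected with GAL4-UAS reporter units; TRANS format reads activity of exogenous chimeric NR-Gal4 protein. After 24 h dosing, reporter mRNA quantified by RT-PCR, 6-FAM labelling and capillary electrophoresis; gain of signal fitted against DMSO.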

Assay [13] concerns the target X-box-binding protein 1 (Homo sapiens) (UniProt P17861). The experiment in a line: ATG_Xbp1_CIS: Attagene CIS-FACTORIAL HepG2 Assay for human X-box Binding Protein 1 (XBP1) (AID 2282972). Conditions: HepG2 XBP1 cis-element reporter, Attagene multiplex; actives raise or lower the signal. In a few lines: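 HepG2 cells transiently transfected with cis-regulated multiple reporter transcription units; endogenous transcription factor activity measured 24 hours after chemical dosing. Reporter mRNA quantified by RT-PCR, 6-FAM primer extension, HpaI digestion and capillary electrophoresis; bidirectional fitting versus DMSO.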

Assay [14] is described as follows: ATG_GAL4_TRANS: Attagene TRANS-FACTORIAL HepG2 Assay for GAL4 (Internal Marker) (AID 2282976; active = hit-call score of the fitted dose curve at least 0.9, where 1 is the maximum). The conditions noted are these: HepG2 Attagene TRANS GAL4 internal marker reporter. A digest of the protocol: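 HepG2 cells transiently transfected with multiplexed GAL4-UAS reporter constructs were dosed for 24 h. Reporter mRNA was measured by RT-PCR, 6-FAM primer extension, HpaI digestion and capillary electrophoresis, and gain of signal was fitted relative to DMSO.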

Assay [15] deals with Glucocorticoid receptor (Homo sapiens) (UniProt P04150). The assay is described as follows: ATG_GR_TRANS: Attagene TRANS-FACTORIAL HepG2 Assay for human Glucocorticoid Receptor (GR) (AID 2282978; active = hit-call score of the fitted dose curve at least 0.9, where 1 is the maximum;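 also: activators score as hits since higher reporter transcript over DMSO is fitted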). Conditions: HepG2 Attagene TRANS GR reporter, mRNA transcription. In a few lines: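 HepG2 cells transiently transfected with GAL4-UAS reporter units and exogenous GR-Gal4 chimera, dosed 24 h. Reporter mRNA by RT-PCR, FAM labeling, HpaI digest and capillary electrophoresis; gain-of-signal fit versus DMSO.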
Glucocorticoid receptor (Homo sapiens), sequence (P04150 whole entry, looked up, the tested form may be a part): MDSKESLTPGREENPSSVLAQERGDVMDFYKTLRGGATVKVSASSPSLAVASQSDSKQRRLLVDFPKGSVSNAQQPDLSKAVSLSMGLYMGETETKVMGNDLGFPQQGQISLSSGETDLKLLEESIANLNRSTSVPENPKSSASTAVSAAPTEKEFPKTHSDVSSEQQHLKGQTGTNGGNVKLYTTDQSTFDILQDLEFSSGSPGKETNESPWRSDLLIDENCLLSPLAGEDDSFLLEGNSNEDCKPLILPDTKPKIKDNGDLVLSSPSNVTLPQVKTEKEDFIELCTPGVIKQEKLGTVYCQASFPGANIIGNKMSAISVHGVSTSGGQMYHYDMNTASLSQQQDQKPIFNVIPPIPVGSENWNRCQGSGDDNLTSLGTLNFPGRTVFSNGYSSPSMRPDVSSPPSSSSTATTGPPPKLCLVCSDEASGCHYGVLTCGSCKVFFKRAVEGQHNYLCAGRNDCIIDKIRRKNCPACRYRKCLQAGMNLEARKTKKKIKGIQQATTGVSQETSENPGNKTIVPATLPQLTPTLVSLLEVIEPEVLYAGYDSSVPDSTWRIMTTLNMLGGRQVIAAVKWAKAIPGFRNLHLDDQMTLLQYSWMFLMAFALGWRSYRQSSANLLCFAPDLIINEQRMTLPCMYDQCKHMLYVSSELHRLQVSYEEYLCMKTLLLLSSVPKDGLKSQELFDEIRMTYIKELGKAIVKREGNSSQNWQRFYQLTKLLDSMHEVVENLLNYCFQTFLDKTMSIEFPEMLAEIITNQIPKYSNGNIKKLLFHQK

Assay [16] in a line: ATG_Sox_CIS: Attagene CIS-FACTORIAL HepG2 Assay for human SRY-box transcription factor (SOX) (AID 2282960). The conditions noted are these: HepG2 Attagene cis-factorial SOX reporter, mRNA; actives raise or lower the signal. In a few lines:
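HepG2 cells transiently transfected with multiple cis-regulated reporter units, then dosed for 24 h. Reporter mRNA quantified by RT-PCR, fluorescent labelling, HpaI digestion and capillary electrophoresis; bidirectional fit versus DMSO.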

Assay [17] is described as follows: ATG_M_19_TRANS: Attagene TRANS-FACTORIAL HepG2 Assay for M19 Transcription Factor (Internal Marker) (AID 2282974; active = hit-call score of the fitted dose curve at least 0.9, where 1 is the maximum). Conditions: HepG2 Attagene TRANS-FACTORIAL M19 internal marker reporter. A digest of the protocol:
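HepG2 transiently transfected with GAL4-UAS multiplex reporter constructs, exposed 24 h; reporter RNA quantified by RT-PCR, 6-FAM labeling, HpaI digestion and capillary electrophoresis; internal background marker fitted upward versus DMSO.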

Assay [18] in a line: ATG_PPRE_CIS: Attagene CIS-FACTORIAL HepG2 Assay for human Peroxisome Proliferator-activated Response Element (PPRE) (AID 2282958). Conditions: HepG2 PPRE cis-element reporter, Attagene transcription factor profiling; actives raise or lower the signal. In a few lines: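 HepG2 cells are transiently transfected with multiplexed cis-promoter reporter units to report endogenous PPAR activity. After 24 h dosing, reporter mRNA is read by RT-PCR and capillary electrophoresis. Fitting is bidirectional against DMSO.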

Records with an inconclusive call do not appear. Active and inactive are the calls of the source. The calls were made as follows, unless noted: active = hit-call score of the fitted dose curve at least 0.9, where 1 is the maximum; inactive = score below 0.9.

Experimental findings from PubChem BioAssay (EPA / NIEHS) are described below.

Signal transducer and activator of transcription 3 (Homo sapiens), sequence (P40763 whole entry, looked up): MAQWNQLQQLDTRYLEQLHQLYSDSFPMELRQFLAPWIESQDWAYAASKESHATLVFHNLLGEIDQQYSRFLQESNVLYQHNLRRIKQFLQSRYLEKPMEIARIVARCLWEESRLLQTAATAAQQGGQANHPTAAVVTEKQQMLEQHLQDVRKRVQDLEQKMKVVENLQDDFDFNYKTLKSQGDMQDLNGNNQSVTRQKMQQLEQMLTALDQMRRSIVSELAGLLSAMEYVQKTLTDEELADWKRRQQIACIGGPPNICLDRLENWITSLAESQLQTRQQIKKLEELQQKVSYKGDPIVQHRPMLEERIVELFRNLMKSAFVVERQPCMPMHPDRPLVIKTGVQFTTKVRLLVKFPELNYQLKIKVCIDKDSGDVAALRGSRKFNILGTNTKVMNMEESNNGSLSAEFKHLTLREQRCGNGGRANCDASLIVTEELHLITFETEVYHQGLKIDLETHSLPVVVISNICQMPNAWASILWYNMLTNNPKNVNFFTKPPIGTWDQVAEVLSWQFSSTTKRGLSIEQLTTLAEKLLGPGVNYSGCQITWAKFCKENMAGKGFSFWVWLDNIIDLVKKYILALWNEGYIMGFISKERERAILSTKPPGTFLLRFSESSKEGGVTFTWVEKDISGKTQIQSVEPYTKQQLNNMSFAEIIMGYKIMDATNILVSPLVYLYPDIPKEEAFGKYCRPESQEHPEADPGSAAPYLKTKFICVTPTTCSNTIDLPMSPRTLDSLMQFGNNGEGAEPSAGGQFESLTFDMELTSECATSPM
Paired box protein Pax-6 (Homo sapiens), sequence (P26367 whole entry, looked up): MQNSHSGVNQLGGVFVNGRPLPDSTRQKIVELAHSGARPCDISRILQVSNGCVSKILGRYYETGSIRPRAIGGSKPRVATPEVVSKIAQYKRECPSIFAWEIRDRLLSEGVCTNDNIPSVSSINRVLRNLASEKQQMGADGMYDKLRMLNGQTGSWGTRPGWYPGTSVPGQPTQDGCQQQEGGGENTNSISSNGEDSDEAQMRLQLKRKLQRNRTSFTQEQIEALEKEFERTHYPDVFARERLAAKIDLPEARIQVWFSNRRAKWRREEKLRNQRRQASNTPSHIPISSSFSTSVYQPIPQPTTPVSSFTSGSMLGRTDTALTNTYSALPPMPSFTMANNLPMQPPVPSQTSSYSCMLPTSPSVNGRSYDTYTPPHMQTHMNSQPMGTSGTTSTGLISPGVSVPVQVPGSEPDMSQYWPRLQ
X-box-binding protein 1 (Homo sapiens), sequence (P17861 whole entry, looked up): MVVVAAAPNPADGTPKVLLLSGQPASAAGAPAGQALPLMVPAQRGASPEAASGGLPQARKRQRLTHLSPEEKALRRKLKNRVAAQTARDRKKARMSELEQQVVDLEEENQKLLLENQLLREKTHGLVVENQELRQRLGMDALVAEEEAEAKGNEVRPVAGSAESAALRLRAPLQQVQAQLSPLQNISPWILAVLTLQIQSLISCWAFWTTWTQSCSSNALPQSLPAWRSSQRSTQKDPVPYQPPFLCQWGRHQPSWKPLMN
Transcription factor Sp1 (Homo sapiens), sequence (P08047 whole entry, looked up): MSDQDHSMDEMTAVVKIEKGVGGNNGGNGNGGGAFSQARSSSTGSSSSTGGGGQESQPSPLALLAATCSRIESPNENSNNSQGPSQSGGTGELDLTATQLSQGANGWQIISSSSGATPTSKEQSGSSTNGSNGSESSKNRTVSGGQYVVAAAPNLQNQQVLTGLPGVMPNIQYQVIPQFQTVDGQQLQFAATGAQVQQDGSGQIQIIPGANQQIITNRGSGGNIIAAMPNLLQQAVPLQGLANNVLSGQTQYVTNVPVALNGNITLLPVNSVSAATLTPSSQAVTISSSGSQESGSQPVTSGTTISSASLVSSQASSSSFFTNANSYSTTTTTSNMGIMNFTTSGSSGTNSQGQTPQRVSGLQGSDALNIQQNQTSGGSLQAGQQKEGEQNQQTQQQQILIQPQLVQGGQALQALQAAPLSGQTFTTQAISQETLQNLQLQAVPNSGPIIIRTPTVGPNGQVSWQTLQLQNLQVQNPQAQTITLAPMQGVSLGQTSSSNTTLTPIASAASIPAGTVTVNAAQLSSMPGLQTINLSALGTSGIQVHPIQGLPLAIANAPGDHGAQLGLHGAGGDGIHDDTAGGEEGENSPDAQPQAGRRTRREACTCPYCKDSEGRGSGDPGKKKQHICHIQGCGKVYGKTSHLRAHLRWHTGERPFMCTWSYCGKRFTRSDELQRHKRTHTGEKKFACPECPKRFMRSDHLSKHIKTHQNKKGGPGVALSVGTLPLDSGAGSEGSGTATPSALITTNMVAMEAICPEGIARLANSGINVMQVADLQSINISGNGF
Nuclear receptor subfamily 1 group I member 3 (Homo sapiens), sequence (Q14994 whole entry, looked up, the tested form may be a part): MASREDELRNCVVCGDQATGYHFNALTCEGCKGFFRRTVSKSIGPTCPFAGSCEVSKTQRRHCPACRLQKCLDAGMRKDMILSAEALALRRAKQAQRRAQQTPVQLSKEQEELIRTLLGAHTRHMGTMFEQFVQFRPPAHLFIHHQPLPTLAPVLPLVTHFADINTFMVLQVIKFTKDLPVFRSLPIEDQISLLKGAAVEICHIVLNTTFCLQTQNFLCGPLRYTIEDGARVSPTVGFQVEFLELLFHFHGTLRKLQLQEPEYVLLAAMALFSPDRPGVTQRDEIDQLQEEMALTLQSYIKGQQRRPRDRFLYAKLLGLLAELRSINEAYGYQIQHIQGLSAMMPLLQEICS

Take `CN(C)c1ccc(N=NS(=O)(=O)O)cc1`: the molecule was classed as inactive in assay [1], in assay [2], in assay [4], in assay [5], in assay [6] and in [7]. Also, the outcome in assay [8], in assay [9], in [10], in assay [11], in assay [12] and in assay [13] was inactive. The molecule was called inactive in [14] and in assay [15]. Further, the half-maximal activity concentration (AC50) in assay [3] is 38.6 µM (active).
For the molecule `COCCOc1cc2cc(C(=O)NC3CCN(C(C)C)CC3)n(CC(=O)Nc3ccc(Cl)cn3)c2cn1`, the AC50 was 124 µM (active) in assay [1]; 144 µM (active) in assay [2]; 135 µM (active) in [16]; 100 µM (active) in assay [4]; 26.5 µM (active) in assay [5]; 108 µM (active) in assay [8]. The AC50 in [11] was 124 µM (active). For the same molecule, the outcome in assay [6], in assay [7], in [9], in assay [10] and in assay [15] was inactive.
Turning to `C=CCCCCCCCCC(=O)O`, the molecule was classed as inactive in assay [1], in assay [2], in assay [3], in assay [16], in assay [4] and in [5]. Further, the call in assay [6], in [7], in [8], in assay [9], in assay [10] and in [11] was inactive. For the same molecule, the molecule was classed as inactive in [17].
With `NC(=O)NO`, the result in assay [1], in assay [2], in assay [3], in assay [16], in [4] and in assay [5] was inactive. Also, the outcome in assay [6], in assay [7], in assay [8], in [9], in assay [10] and in assay [11] was inactive. Moreover, the outcome in [14] and in assay [15] was inactive.
Turning to `CCCCCCc1ccc(O)cc1O`, the AC50 is 51.1 µM (active) in [1]; 42 µM (active) in assay [3]; 47.8 µM (active) in [8]; 38.7 µM (active) in assay [11]; 55.3 µM (active) in assay [13]. In addition, the result in assay [2], in [4], in assay [5], in assay [6], in assay [7] and in [9] was inactive. Moreover, the result in [10] and in assay [15] was inactive.
`COC(=O)CC(=O)OC`: the result in assay [1], in [2], in assay [18], in assay [4], in assay [5] and in assay [6] was inactive. Also, the result in assay [7], in [8], in [9], in assay [10], in assay [11] and in assay [13] was inactive. Further, the molecule was called inactive in [15].
Regarding `CC(C)CC(C)(O)C#CC(C)(O)CC(C)C` (stereo not drawn), the result in assay [1], in assay [3], in assay [4], in assay [5], in assay [6] and in assay [7] was inactive. For the same molecule, the call in assay [8], in [9], in assay [10], in assay [11], in assay [17] and in assay [15] was inactive. Also, the AC50 in [2] was 12.7 µM (active).
